Laboratory results taken from PubChem BioAssay (NCATS).
Values joined by “and” are separate entries in the source; they are usually repeats but may differ in a detail not shown here. Identical values can stand only once. Results filed as inconclusive are left out. Where a call stands in place of a potency, no number is given. Active and inactive are the calls of the source. Unless noted, the call rests on the fitted dose curve.

Assays:
[1] = biological target: DNA dC->dU-editing enzyme APOBEC-3G (Homo sapiens) (UniProt Q9HC16); experiment: qHTS for inhibitors of Vif-A3G interactions: Validation (AID 588379; active means well fitted inhibition curve with a large enough effect)
Sequence of DNA dC->dU-editing enzyme APOBEC-3G (Homo sapiens) (Q9HC16 whole entry, looked up): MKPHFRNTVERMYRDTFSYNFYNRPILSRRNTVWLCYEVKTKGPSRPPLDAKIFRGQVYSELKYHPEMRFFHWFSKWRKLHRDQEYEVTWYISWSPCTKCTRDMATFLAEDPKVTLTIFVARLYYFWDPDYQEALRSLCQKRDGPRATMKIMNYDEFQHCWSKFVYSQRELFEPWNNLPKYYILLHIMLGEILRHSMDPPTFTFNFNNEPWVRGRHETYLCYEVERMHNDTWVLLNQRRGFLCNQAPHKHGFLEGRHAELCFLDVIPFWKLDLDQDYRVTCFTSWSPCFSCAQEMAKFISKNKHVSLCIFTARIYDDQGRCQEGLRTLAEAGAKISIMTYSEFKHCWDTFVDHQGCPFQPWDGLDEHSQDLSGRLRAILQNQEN
How it was run: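 Yellow fluorescence (Ex 488, Em 500-530) of Vif-coexpressing HeLa A3G-eYFP cells, scanned by Acumen cytometer, reports blocked A3G degradation. Cells plated at 700/well overnight at 37 deg C before compound addition, then a further overnight compound incubation at 37 deg C.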

[2] = biological target: Peroxisome proliferator-activated receptor gamma (Homo sapiens) (UniProt P37231); experiment: qHTS assay for small molecule antagonists of peroxisome proliferator-activated receptor gamma signaling (AID 588537; active means well fitted inhibition curve with a large enough effect in the signal ratio, with a control signal flat, not every such curve was filed as active; the % refers to the signal ratio;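 further: reporter cells co-stimulated with 50 nM rosiglitazone agonist during compound treatment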)
Sequence of Peroxisome proliferator-activated receptor gamma (Homo sapiens) (P37231 whole entry, looked up): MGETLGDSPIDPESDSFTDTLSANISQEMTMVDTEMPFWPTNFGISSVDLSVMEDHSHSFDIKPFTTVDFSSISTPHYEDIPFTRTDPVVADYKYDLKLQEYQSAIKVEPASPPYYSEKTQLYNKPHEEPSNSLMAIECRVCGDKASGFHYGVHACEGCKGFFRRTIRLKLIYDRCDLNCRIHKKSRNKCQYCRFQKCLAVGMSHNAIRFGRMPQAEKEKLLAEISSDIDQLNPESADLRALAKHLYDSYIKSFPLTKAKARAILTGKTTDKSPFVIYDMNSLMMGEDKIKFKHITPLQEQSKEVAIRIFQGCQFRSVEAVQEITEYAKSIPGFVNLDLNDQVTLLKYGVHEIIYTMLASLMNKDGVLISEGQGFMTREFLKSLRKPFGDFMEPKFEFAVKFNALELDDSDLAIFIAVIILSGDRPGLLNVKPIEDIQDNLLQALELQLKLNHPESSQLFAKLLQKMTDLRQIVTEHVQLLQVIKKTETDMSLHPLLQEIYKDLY
How it was run: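 HEK293 cells, PPAR-gamma-UAS-bla, 3000/well. Pre-incubation 6-6.5 h, 37 C. Compound titration with rosiglitazone 50 nM final, 16 h. CCF4 dye, 2 h RT, dual-emission fluorescence.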

[3] = biological target: Glucocorticoid receptor (Homo sapiens) (UniProt P04150); experiment: qHTS assay for small molecule antagonists of glucocorticoid receptor signaling (AID 588533; active means well fitted inhibition curve with a large enough effect in the signal ratio, with a control signal flat, not every such curve was filed as active; the % refers to the signal ratio;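 further: cells stimulated with 2 nM dexamethasone as agonist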)
Sequence of Glucocorticoid receptor (Homo sapiens) (P04150 whole entry, looked up): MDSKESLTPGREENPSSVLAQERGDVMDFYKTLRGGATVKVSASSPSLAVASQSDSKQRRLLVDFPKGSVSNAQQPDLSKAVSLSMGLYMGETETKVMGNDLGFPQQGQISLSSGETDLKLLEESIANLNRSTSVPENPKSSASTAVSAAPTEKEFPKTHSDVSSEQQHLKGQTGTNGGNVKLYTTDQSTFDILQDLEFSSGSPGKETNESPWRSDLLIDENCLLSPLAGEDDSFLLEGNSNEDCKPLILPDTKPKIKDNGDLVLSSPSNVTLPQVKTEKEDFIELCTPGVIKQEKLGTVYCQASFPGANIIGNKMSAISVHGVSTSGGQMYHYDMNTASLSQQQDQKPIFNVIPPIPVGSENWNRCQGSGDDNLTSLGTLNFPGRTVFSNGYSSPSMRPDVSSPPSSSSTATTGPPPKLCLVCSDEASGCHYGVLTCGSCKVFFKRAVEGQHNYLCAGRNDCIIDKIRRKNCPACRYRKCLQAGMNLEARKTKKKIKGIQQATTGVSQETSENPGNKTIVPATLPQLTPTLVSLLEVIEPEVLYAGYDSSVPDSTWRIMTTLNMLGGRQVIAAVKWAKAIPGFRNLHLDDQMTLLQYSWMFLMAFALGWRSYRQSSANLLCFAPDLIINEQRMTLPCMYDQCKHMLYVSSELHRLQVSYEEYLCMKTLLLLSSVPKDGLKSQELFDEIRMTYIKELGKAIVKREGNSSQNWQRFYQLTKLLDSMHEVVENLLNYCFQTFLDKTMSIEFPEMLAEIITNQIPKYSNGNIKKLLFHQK
How it was run: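 Antagonist-mode qHTS: compound titrations added to GRE-bla HeLa cells, then dexamethasone 2 nM final; 18 h, 37 C. CCF4 FRET fluorescence normalized to dexamethasone and DMSO; IC50 from Hill fit.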

[4] = biological target: Estrogen receptor (Homo sapiens) (UniProt P03372); experiment: qHTS assay for small molecule agonists of estrogen receptor alpha signaling (AID 588514); further: nearly all actives have a fitted effect of over 70% in size
Sequence of Estrogen receptor (Homo sapiens) (P03372 whole entry, looked up): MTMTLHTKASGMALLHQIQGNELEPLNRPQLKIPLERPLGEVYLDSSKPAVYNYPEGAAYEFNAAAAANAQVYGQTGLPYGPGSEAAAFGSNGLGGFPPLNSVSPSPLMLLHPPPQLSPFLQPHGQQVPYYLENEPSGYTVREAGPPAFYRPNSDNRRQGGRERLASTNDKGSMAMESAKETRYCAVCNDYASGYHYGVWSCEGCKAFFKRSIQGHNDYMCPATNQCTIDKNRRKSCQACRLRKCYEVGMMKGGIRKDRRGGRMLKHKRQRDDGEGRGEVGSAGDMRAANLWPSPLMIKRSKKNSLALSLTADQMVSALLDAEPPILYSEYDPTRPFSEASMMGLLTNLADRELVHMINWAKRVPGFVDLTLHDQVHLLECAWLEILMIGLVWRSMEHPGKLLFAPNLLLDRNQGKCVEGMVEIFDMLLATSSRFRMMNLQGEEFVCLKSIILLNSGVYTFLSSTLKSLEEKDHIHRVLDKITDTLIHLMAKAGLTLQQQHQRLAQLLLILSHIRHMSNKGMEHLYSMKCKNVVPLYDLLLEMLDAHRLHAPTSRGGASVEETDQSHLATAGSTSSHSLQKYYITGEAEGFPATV
How it was run: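 Fluorescence from CCF4 cleavage reports ER-alpha-driven beta-lactamase expression in HEK 293 cells treated 18 hrs at 37 C. Data normalized to 17-beta-estradiol (20 nM) and DMSO, fitted to Hill equation.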

[5] = biological target: Glucocorticoid receptor (Homo sapiens) (UniProt P04150); experiment: qHTS assay for small molecule agonists of glucocorticoid receptor signaling (AID 588532; active means well fitted curve in the direction sought with a large enough effect in the signal ratio, with a control signal flat; the % refers to the signal ratio); settings: HeLa MMTV-bla, beta-lactamase ratio, agonist, 18 h; stronger effect = higher value; percent of dexamethasone control, DMSO zero
How it was run: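 Stimulation of a glucocorticoid response element-driven beta-lactamase gene was measured in HeLa cells. Responses were scaled between DMSO basal and 0.1 uM dexamethasone, then fitted for half-maximal stimulation.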

[6] = qHTS assay for small molecule antagonists of peroxisome proliferator-activated receptor delta signaling (AID 588535; active means well fitted inhibition curve with a large enough effect in the signal ratio, with a control signal flat, not every such curve was filed as active; the % refers to the signal ratio;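 on max response: cells co-treated with a PPAR-delta agonist as stimulator during compound exposure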); settings: HEK293T PPARd-UAS-bla, beta-lactamase FRET ratio, 18 h; 460 nm channel
How it was run: (§1)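 Compounds tested in titration on PPAR-delta-UAS-bla HEK293T cells grown in charcoal/dextran-stripped serum (2%); beta-lactamase activity read via CCF4 emission at 460 and 530 nm.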

[7] = biological target: Peroxisome proliferator-activated receptor delta (Homo sapiens) (UniProt Q03181); experiment: as above
Sequence of Peroxisome proliferator-activated receptor delta (Homo sapiens) (Q03181 whole entry, looked up): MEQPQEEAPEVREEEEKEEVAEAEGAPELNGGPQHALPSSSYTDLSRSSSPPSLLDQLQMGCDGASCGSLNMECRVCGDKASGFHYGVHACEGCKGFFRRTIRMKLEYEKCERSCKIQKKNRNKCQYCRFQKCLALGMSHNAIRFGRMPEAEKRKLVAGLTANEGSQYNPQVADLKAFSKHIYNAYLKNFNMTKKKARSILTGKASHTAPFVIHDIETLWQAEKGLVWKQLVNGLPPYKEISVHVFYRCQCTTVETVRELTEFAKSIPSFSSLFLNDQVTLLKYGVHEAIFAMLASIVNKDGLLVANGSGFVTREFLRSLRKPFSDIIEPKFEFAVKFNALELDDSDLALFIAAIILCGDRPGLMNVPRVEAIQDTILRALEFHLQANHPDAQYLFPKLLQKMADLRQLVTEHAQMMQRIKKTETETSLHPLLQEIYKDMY
How it was run: as §1

[8] = biological target: Androgen receptor (Homo sapiens) (UniProt P10275); experiment: qHTS assay for small molecule antagonists of androgen receptor signaling (AID 588516; active means well fitted curve in the direction sought with a large enough effect in the signal ratio, with a control signal flat, not every such curve was filed as active; the % refers to the signal ratio)
Sequence of Androgen receptor (Homo sapiens) (P10275 whole entry, looked up): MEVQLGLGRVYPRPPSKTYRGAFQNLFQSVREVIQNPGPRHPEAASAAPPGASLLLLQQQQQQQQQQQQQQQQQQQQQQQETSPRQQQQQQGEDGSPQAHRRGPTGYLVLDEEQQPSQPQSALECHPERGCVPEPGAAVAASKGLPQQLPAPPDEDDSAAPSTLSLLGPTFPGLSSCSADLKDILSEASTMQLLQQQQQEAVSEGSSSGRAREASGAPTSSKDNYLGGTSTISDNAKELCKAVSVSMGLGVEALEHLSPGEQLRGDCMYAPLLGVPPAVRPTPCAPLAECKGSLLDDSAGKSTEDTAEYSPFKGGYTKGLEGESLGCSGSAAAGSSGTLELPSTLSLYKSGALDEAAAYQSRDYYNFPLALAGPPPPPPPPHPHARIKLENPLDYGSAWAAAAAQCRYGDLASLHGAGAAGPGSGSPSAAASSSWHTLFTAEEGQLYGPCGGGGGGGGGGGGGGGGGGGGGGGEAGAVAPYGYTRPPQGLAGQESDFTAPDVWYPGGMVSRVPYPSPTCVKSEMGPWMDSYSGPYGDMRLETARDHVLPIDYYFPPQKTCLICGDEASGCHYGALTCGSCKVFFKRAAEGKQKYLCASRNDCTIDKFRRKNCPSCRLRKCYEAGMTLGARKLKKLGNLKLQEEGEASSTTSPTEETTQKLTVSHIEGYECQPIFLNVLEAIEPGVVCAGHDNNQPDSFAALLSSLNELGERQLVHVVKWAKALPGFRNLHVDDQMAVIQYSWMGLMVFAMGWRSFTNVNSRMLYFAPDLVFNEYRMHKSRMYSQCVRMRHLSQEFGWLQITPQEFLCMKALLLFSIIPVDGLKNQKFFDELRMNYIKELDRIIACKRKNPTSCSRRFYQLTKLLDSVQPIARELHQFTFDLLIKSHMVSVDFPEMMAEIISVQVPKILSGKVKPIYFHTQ
How it was run: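 Compounds tested in titration against 10 nM R1881 in AR-responsive bla reporter HEK 293 cells; CCF4 fluorescence (460/530 nm) after 16 h exposure gave IC50 and efficacy.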

[9] = biological target: Bile acid receptor (Homo sapiens) (UniProt Q96RI1); experiment: qHTS assay for small molecule antagonists of farnesoid X receptor signaling (AID 588526)
Sequence of Bile acid receptor (Homo sapiens) (Q96RI1 whole entry, looked up): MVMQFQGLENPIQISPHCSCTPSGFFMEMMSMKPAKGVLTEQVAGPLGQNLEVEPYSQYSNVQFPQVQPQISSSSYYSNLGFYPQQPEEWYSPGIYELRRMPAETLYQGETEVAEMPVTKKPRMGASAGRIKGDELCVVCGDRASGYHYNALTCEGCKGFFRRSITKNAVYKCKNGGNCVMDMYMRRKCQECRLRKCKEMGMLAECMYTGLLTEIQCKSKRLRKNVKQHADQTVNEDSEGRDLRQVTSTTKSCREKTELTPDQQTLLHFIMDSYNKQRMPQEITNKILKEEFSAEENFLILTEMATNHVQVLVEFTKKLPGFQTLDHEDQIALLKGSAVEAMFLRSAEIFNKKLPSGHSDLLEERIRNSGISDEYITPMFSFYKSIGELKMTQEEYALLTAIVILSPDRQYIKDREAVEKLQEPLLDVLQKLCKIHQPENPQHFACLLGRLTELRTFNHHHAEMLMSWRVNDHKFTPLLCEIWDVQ
How it was run: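 Concentration-response titrations were fitted to the Hill equation for half-maximal inhibition and maximal response, with data normalised to 50 uM chenodeoxycholic acid and DMSO control wells. Cells: FXR-UAS-bla HEK293T, dialyzed FBS.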

CNCCCCOc1ccccc1Cc1ccccc1
outcome [1]: inactive

CC1(C)OC[C@@H]2O[C@@]3(C(=O)O)OC(C)(C)O[C@H]3[C@@H]2O1
Potency [2]: inactive

CCCCCCCCCCCCCCCC(=O)O
outcome [3]: inactive

O=C(c1ccc(F)cc1)C1CCN(CCn2c(=S)[nH]c3ccccc3c2=O)CC1
outcome [1]: inactive

COc1ccc(C(Cl)=C(c2ccc(OC)cc2)c2ccc(OC)cc2)cc1
Potency [4]: inactive
activation [5]: 2.85% (inactive)
outcome [3]: inactive
max response [6]: 23%
outcome [7]: inactive

C/C=C/c1ccc(O)c(OC)c1
Potency [4]: inactive
max response [6]: 10.7% and 20%
outcome [7]: inactive
Potency [2]: inactive

OC[C@H]1O[C@@H]2O[C@H]3[C@H](O)[C@@H](O)[C@@H](O[C@H]4[C@H](O)[C@@H](O)[C@@H](O[C@H]5[C@H](O)[C@@H](O)[C@@H](O[C@H]6[C@H](O)[C@@H](O)[C@@H](O[C@H]7[C@H](O)[C@@H](O)[C@@H](O[C@H]8[C@H](O)[C@@H](O)[C@@H](O[C@H]1[C@H](O)[C@H]2O)O[C@@H]8CO)O[C@@H]7CO)O[C@@H]6CO)O[C@@H]5CO)O[C@@H]4CO)O[C@@H]3CO
activation [5]: -6.02% (inactive)

CCCCCCCCCCCCCC(=O)OC(C)C
Potency [8]: inactive
activation [5]: 5.08% (inactive)
outcome [3]: inactive
Potency [2]: inactive

O=c1[nH]c(=O)n([C@H]2C[C@H](O)[C@@H](CO)O2)cc1F
outcome [1]: inactive

CN=C(N)NCCC[C@H](N)C(=O)O
outcome [1]: inactive

CCCCCCCCCCCCCCCCO
Potency [4]: inactive
activation [5]: -8.72% (inactive)
outcome [3]: inactive
max response [6]: -7.5%
outcome [7]: inactive
Potency [2]: inactive

CCCCOC(=O)CC(CC(=O)OCCCC)(OC(C)=O)C(=O)OCCCC
outcome [9]: inactive
outcome [3]: inactive
max response [6]: 0.806%
outcome [7]: inactive
Potency [2]: inactive

COc1cc([C@H]2Oc3cc([C@H]4Oc5cc(O)cc(O)c5C(=O)[C@@H]4O)ccc3O[C@@H]2CO)ccc1O
outcome [9]: inactive
activation [5]: -3.21% (inactive)

CCCCCCCCOc1ccc(C(=O)c2ccccc2)c(O)c1
Potency [4]: inactive
max response [6]: 16.2%
outcome [7]: inactive
Potency [2]: inactive

CCCCC(CC)COC(=O)c1ccc(N(C)C)cc1 (stereo unspecified)
Potency [4]: inactive
outcome [9]: inactive
activation [5]: -4.68% (inactive)
outcome [3]: inactive
max response [6]: 0.453% and -4.75%
outcome [7]: inactive
Potency [2]: inactive

Cl/C(=C\n1cncn1)c1ccc(Cl)cc1Cl
outcome [1]: inactive

CN1CCc2cccc3c2[C@H]1Cc1ccc(O)c(O)c1-3
outcome [1]: inactive

C=C[C@@]1(C)CC(=O)[C@]2(O)[C@@]3(C)[C@@H](O)CCC(C)(C)[C@@H]3[C@H](O)[C@H](OC(C)=O)[C@@]2(C)O1
activation [5]: 3.9% (inactive)
outcome [3]: inactive
Potency [2]: inactive

CN(C)CCC[C@@]1(c2ccc(F)cc2)OCc2cc(C#N)ccc21
outcome [1]: inactive

CC(C)(C)NC[C@H](O)COc1nsnc1N1CCOCC1
outcome [1]: inactive
